12-LOX inh – Primary qHTS assay for inhibitors of human arachidonate 12S-lipoxygenase (ALOX12): Round 2; 580,000 tested, 1.1% active; Potency, µM (series often up to 108 µM), for inactives: at the highest dose activity change, negative = inhibition, hits mostly inhibitors; Polyunsaturated fatty acid lipoxygenase ALOX12 (Homo sapiens), P18054; purified 12hLO, xylenol orange hydroperoxide absorbance; note: % is set by controls: 0 for no effect and ±100 for the full control effect
Target sequence (P18054 whole entry, looked up): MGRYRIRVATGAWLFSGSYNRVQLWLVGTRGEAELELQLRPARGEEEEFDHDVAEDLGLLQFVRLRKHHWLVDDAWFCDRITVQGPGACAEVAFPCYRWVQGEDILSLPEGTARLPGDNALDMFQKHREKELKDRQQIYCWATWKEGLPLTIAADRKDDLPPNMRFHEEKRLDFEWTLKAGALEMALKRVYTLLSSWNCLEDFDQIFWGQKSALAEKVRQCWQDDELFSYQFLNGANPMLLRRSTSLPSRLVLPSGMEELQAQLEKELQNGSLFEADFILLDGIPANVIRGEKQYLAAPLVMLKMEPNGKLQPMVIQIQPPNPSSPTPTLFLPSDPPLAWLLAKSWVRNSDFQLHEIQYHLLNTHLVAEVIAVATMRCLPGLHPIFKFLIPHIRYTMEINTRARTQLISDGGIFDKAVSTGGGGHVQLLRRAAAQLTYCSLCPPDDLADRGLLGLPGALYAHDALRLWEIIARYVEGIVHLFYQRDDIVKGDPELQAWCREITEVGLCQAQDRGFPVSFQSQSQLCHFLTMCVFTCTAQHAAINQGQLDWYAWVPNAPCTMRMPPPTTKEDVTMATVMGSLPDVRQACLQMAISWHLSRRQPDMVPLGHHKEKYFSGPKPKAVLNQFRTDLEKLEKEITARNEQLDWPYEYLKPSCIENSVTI
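Hydroperoxide product was detected by ferrous iron/xylenol orange as the 573 to 405 nm absorbance ratio. Arachidonic acid at 40 uM (final) was turned over for 30 min at room temperature by 150 nM human 12hLO, pH 7.0 Hepes buffer, after 15 min compound preincubation.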
PINK1 expr mod – A Quantitative High throughput Screen to Identify Chemical Modulators of PINK1 Expression | PINK1 immunofluorescence, high-content cytometry, 24 h | Potency, µM (series often up to 76.6 µM), without a hit: at the top dose activation (PINK1 increase), most hits filed as activators | 410,000 tested, 0.2% active; active = well fitted activation curve with a large enough effect; inconclusive = small, poorly fitted or top-dose-only effect; cell line not stated here; note: % of control where 0% means no effect; nearly all actives have a fitted effect of over 65% in size
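Decision-based qHTS: stable cells, 24 h exposure to five compound concentrations, CCCP as control. Fixed cells stained for PINK1 plus nuclear, mitochondrial and cell markers, cytometer read.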
KB-3-1 tox – qHTS assay for MDR1-selective chemotherapeutics: Primary screen using the parental adenocarcinoma cell KB-3-1. Potency, µM (titrated, usually from 46.1 µM), actives largely listed as cytotoxic. 400,000 tested, 1.4% active. KB-3-1 viability, CellTiter-Glo ATP luminescence, 72 h; note: % is set by controls: 0 for no effect and ±100 for the full control effect; nearly all actives have a fitted effect of over 60% in size
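72 h, 37 °C compound treatment of KB-3-1 parental cells; CellTiter-Glo added, 10 min, luminescence read. Data corrected against DMSO-only plates and normalized before curve fitting.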
KB-V1 MDR tox – qHTS assay for MDR1-selective chemotherapeutics: Primary screen using the drug-selected MDR subline cells KB-V1. 400,000 tested, 3.4% active. AID 1347076, 2019. KB-V1 MDR cells viability, CellTiter-Glo, 72 h. Potency, µM (doses to about 46.1 µM), hits mostly cytotoxic; note: % is set by controls: 0 for no effect and ±100 for the full control effect; nearly all actives have a fitted effect of over 60% in size
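Cytotoxicity via CellTiter-Glo luminescence after 72 h compound exposure at 37 degrees C. Cells: drug-selected KB-V1 line, DMEM phenol-red free plus 10% FBS. Compounds tested at multiple concentrations; normalized data fitted to concentration-effect curves.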
MCF10A rereplic – A quantitative high throughput screen for small molecules that induce DNA re-replication in MCF 10a normal breast cells; 350,000 tested, 2.9% active; Potency, µM (series often up to 46.1 µM), for the others: at the top dose activity, positive = re-replication, most hits filed as activators; AID 624296, 2012; MCF 10A DNA re-replication, Hoechst nuclear intensity, 48 h; note: % of control where 0% means no effect; nearly all actives have a fitted effect of over 50% in size
SW480 rerep – A quantitative high throughput screen for small molecules that induce DNA re-replication in SW480 colon adenocarcinoma cells. SW480 DNA re-replication, Hoechst DNA content imaging, 48 h. Potency, µM (highest dose often 46.1 µM), for inactives: top-dose re-replication activation, usual class: activators. 340,000 tested, 1.8% active. AID 624297, 2012; note: % of control where 0% means no effect; nearly all actives have a fitted effect of over 55% in size
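Cells (250 per well) received 23 nL compound or DMSO by pin tool and were kept 48 hr at 37 C, 5% CO2. Nuclei were then stained with Hoechst for 40 min and scanned for DNA content.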
Numbers without * were called inactive; i = inactive; ? = inconclusive; · = no result given; [ ] = remark or other dose. Sampled rows, rich in hits. Any-hit rate of the full collection: about 5.8%. Unless noted, calls come from the whole dose curve; as a rule, active = well fitted curve in the direction sought with a large enough effect; inconclusive = small, poorly fitted or top-dose-only effect, or another doubt; inactive = no such curve, though single readings can be large; an effect the other way counts as inactive or inconclusive. Potency is the fitted concentration of half-maximal effect.

SMILES	12-LOX inh	PINK1 expr mod	KB-3-1 tox	KB-V1 MDR tox	MCF10A rereplic	SW480 rerep
Cc1cccc(/C=N/NC(=O)c2cc(-c3cccnc3)nc3c2c(C)nn3-c2ccccc2)c1	0%	?	i	15µM*	?	-2%
CCN(CC)S(=O)(=O)c1ccc2c(c1)N(CC(=O)N1CCN(c3cc(Cl)ccc3C)CC1)C(=O)CO2	2%	2%	i	i	·	·
CCCc1cc(=O)[nH]c(SCC(=O)NC(=O)OCC)n1	13%	11%[38.3 µM]	i	i	1%	1%
CCC(=O)N1CCN(c2ccc(NC(=O)c3ccco3)cc2Cl)CC1	0%	0%	i	?	-2%	1%
COc1ccc(-c2csc(-c3ccc(O)cc3)n2)cc1	-17%	7%	4.1µM*	2.6µM*	15µM*	7.3µM*
CCOC(=O)/C(=C\c1ccc(Cl)cc1)c1nc2sc(C)c(C)c2c(=O)[nH]1	?	-2%	?	?	5.2µM*	?
Cc1nc2cc(Cl)ccc2cc1C(=O)NCc1cccnc1-n1cccn1	-1%	·	·	·	·	·
O=C1/C(=C\c2cccs2)Sc2ccccc21	-11%	·	·	·	·	·
COc1ccc(/C=C/C(=O)Nc2cc(C)nn2-c2nc3ccccc3[nH]2)cc1	1%	9%	?	16µM*	?	18µM*
Cc1ccc(COc2ccc(CNCCCN3CCCCCC3=O)cc2)cc1	?	2%	?	i	?	18µM*
COc1ccc(N2CCN(CCCNC(=O)c3ccc4nc(N5CCCCC5)sc4c3)CC2)cc1	?	0%	i	i	·	·
CCOc1ccccc1OCCCC(=O)N1CCN(S(=O)(=O)c2cccc(F)c2)CC1	-28%	-1%	i	6.5µM*	13%	1%
CCCCNc1nc(-c2ccc(NC(=O)CC)cc2)cs1	-12%	·	·	·	·	·
COc1cccc(CNc2nc3cc(C(C)=C(C)C)sc3c(=O)n2C)c1	10µM*	4%	i	?	·	·
CC1CCN(S(=O)(=O)c2ccc(NC(=O)[C@@H]3CCCN3C(=O)c3cccs3)cc2)CC1	393%	1%	i	21µM*	12%	10%
CC(C)CCn1nc(C(=O)OCc2nnc(-c3ccccc3)o2)c2ccccc2c1=O	0%	·	·	·	·	·
CN(Cc1ccccc1)CC(C#N)C(O)c1ccccn1 (centres undefined)	3%	·	·	·	·	·
O=[N+]([O-])c1ccc(COc2cccc(CNc3ccc(F)cc3)c2)cc1	-14%	11%	i	21µM*	18%	-2%
CC(=O)c1cccc(N(CC(=O)Nc2ccc(S(=O)(=O)N3CCOCC3)cc2)S(C)(=O)=O)c1	1%	-1%	i	i	-2%	-14%
O=C(CCc1ccccc1)NC1(C(F)(F)F)C(=O)Nc2c1c(=O)[nH]c(=O)n2Cc1ccccc1 (centres undefined)	-5%	·	·	·	·	·
O=C(c1cc2cc(Cl)ccc2[nH]1)N1CCN(C(=O)c2ccco2)CC1	45µM*	3%	i	i	2%	2%
COc1ccc(CCN2C(=O)NC(NC(=O)c3ccccc3OC)(C(F)(F)F)C2=O)cc1OC (centres undefined)	0%	1%	i	i	·	·
O=C(Nc1ccc(Cl)cc1)Nc1ccccc1NS(=O)(=O)c1cccs1	?	?	i	i	18µM*	-2%
Cc1cc(C(=O)COc2ncnc3ccccc23)c(C)n1C(C)C	-4%	·	·	·	·	·
CCNc1ccc(S(=O)(=O)N(CC)CC)cc1NC(=O)c1ccccc1F	-23%	·	·	·	·	·
SMILES	12-LOX inh	PINK1 expr mod	KB-3-1 tox	KB-V1 MDR tox	MCF10A rereplic	SW480 rerep
C/C(N)=C(/C#N)C(=O)CSc1nnc(COc2cc(C)ccc2C)o1	1%	·	i	i	18µM*	20%
c1ccc2c(c1)OCCOCCOc1ccccc1OCCO2	-55%	·	·	·	·	·
COc1cc(-c2noc(C)c2/C=C/c2ccc(C(=O)O)cc2)cc(OC)c1OC	?	5%	?	i	?	?
N#Cc1c(NC(=O)CSc2ncc(-c3ccccc3)n2CC2CCCO2)sc2c1CCCC2 (centres undefined)	4%	3%[38.3 µM]	?	3.3µM*	?	5%
COc1ccc2[nH]c3c(N4CCN(Cc5ccc6c(c5)OCO6)CC4)ncnc3c2c1	360%	8%	?	?	?	?
O=c1[nH]c(CN2CCN(c3ccc([N+](=O)[O-])cc3)CC2)nc2ccsc12	15%	1%	16µM*	18µM*	-3%	0%
N#C/C(=C\c1ccccn1)c1ccccn1	?	0%	?	i	21µM*	15µM*
COc1ccc(-c2cc(-c3ccccc3)nc(SCC(=O)Nc3ncc(C)s3)c2C#N)cc1	-23%	2%	i	9.2µM*	23%	9%
COc1ccc(S(=O)(=O)N2CCC[C@H]2C(=O)NC2=NCCS2)cc1	1%	1%[38.3 µM]	i	i	1%	-1%
Cc1ccccc1N1CCN(C2=NC(=O)/C(=C\c3cccs3)S2)CC1	-12%	5%	?	i	6.5µM*	?
Cc1cccc(N2CCN(C(=O)CCCn3c(=S)[nH]c4cc5c(cc4c3=O)OCO5)CC2)c1C	0%	2%	i	3.7µM*	15%	9%
Cc1ccc(CN(C)C(=O)c2cccc(S(=O)(=O)N3CCN(c4ccccc4)CC3)c2)cc1	1%	1%	?	18µM*	-1%	9%
CCOc1ccc(NC(=S)NNC(=S)Nc2cccc(C(F)(F)F)c2)cc1	-16%	3%	i	i	?	25%
O=S(=O)(Nc1cccc(-c2cn3ccsc3n2)c1)c1ccc(F)cc1	-2%	0%	i	?	10%	-5%
CN(C)S(=O)(=O)c1ccc2nnn(OCC(=O)NC34CC5CC(CC(C5)C3)C4)c2c1	-12%	3%	i	3.7µM*	22%	-1%
Cc1ccc(COc2cccc3c2CCN(Cc2ccc(F)cc2)C3=O)cc1	11%	15%	?	5.8µM*	23%	16%
COc1ccc(-c2nc3cc(NC(=O)CC(C)C)ccc3o2)cc1OC	31%	·	·	·	·	·
CCN(CC(=O)Nc1cc(Cl)ccc1C)C(=O)c1oc2ccc(OC)cc2c1C	-12%	-2%	i	16µM*	15%	-4%
CCOc1ccc(/C=C/C(=O)c2ccc(Cl)cc2)cc1	2%	·	·	·	·	·
O=C(Nc1cccc(S(=O)(=O)NC2=NCCCCC2)c1)c1cc(-c2ccco2)nc2ccccc12	?	?	i	i	16µM*	?

Assay outcomes from PubChem BioAssay.
